Test [1] in a line: qHTS assay to identify small molecule agonists of the hypoxia (HIF-1) signaling pathway - cell viability counter screen (AID 1224844; calls by dose curve; further: nearly all actives have a fitted effect of over 50% in size). In a few lines: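 HRE-bla ME-180 cells in medium with 0.5% dialyzed FBS were preincubated 5 hrs at 37C, exposed to compounds for 17 hrs, then viability was read as CellTiter-Glo luminescence after 30 min at room temperature, in the reporter wells.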
A general note: In qHTS, concentration-response curves come from the screen itself.

A short description of test [2]: qHTS assay to identify small molecule agonists of H2AX (AID 1224845; active means well fitted activation curve with a large enough effect in the signal ratio in the repeat runs, not every such curve was filed as active; the % refers to the signal ratio). In a few lines:
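Wild-type CHO-K1 cells plated overnight, then exposed 3 hr at 37C to compounds at 15 concentrations (0.76% DMSO). Lysed, then HTRF anti-pH2AX(S139)-cryptate/anti-H2AX-d2 detection after 24 hr at room temperature; emissions 665 and 620 nm.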

Test [3] is described as follows: qHTS assay to identify small molecule agonists of the hypoxia (HIF-1) signaling pathway (AID 1224846; active means well fitted activation curve with a large enough effect in the signal ratio in the repeat runs, not every such curve was filed as active; the % refers to the signal ratio). In a few lines:
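HRE-bla ME-180 cells (beta-lactamase reporter under hypoxia response element) were plated at 2,000 cells/well in medium with 0.5% dialyzed FBS, rested 5 hrs, then given compounds in DMSO for 17 hrs at 37C, 5% CO2. Reporter induction was read with CCF4-AM FRET substrate.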

Test [4] can be described thus: qHTS assay to identify small molecule agonists of H2AX - cell viability counter screen (AID 1224847; calls by dose curve; further: top concentration of the series differs between compounds; nearly all actives have a fitted effect of over 30% in size). In a few lines:
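CHO-K1 cells plated overnight at 37C, then exposed 3 h at 37C to compounds at 15 concentrations (0.76% DMSO final). Viability by CellTiter-Glo luminescence after 30 min at room temperature.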

Test [5] is described as follows: qHTS RealTime-Glo MT Cell Viability Assay in HepG2 cells - 24 hour (AID 1224867). Further: nearly all actives have a fitted effect of over 50% in size. The method, boiled down:
(§1)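 Tox21 10K library screened in qHTS format on HepG2 cells carrying RealTime-Glo reagents. Compounds were added after a 5 h preincubation, and the luminescent signal from continuous culture was measured repeatedly during 40 h treatment.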

Test [6] is described as follows: qHTS RealTime-Glo MT Cell Viability Assay in HEK293 cells - 32 hour (AID 1224868). Further: nearly all actives have a fitted effect of over 50% in size. Further: potency means the concentration at half of the fitted maximal effect. The method, boiled down: (§2)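 Luminescence generated by NanoLuc from substrate produced by living HEK293 cells served as the viability signal. Each value reflects the reading at its stated time point during continuous 40 h compound exposure at 37 C.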
A short description of test [7]: A CellTox Green Cytotoxicity Assay to monitor cytotoxicity in HEK293 cells - 0 hour (AID 1224869). Further: nearly all actives have a fitted effect of over 50% in size. Further: potency means the concentration at half of the fitted maximal effect. In a few lines: (§3)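 HEK293 cells premixed with CellTox Green dye were seeded at 600 cells/well and left 5 h at 37 C/5% CO2 before pin transfer of 23 nL compound in DMSO. Fluorescence from dye bound to dead-cell DNA was read during 40 h treatment.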
The nature of test [8]: qHTS RealTime-Glo MT Cell Viability Assay in HepG2 cells - 40 hour (AID 1224870). Further: nearly all actives have a fitted effect of over 50% in size. In a few lines:
(§4)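 HepG2 cells mixed with RealTime-Glo MT reagents (NanoLuc plus cell-permeant prosubstrate) were seeded at 600 cells/well, incubated 5 h at 37 C/5% CO2, then pinned with compounds in DMSO; nonlytic luminescence tracked viability during 40 h treatment.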

A short description of test [9]: A CellTox Green Cytotoxicity Assay to monitor cytotoxicity in HEK293 cells - 40 hour (AID 1224871). Further: nearly all actives have a fitted effect of over 45% in size. Further: potency means the concentration at half of the fitted maximal effect. The method, boiled down: as §3
A short description of test [10]: qHTS RealTime-Glo MT Cell Viability Assay in HEK293 cells - 16 hour (AID 1224872). Further: nearly all actives have a fitted effect of over 50% in size. Further: potency means the concentration at half of the fitted maximal effect. In a few lines:
as §2

Test [11] can be described thus: qHTS RealTime-Glo MT Cell Viability Assay in HepG2 cells - 8 hour (AID 1224873). Further: nearly all actives have a fitted effect of over 55% in size. In a few lines:
as §4

Test [12] can be described thus: qHTS RealTime-Glo MT Cell Viability Assay in HEK293 cells - 40 hour (AID 1224874). Further: nearly all actives have a fitted effect of over 50% in size. Further: potency means the concentration at half of the fitted maximal effect. The conditions noted are these: RealTime-Glo luminescence; max response: active compounds read low. The method, boiled down: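 HEK293 cells mixed with RealTime-Glo reagents (NanoLuc plus cell-permeant prosubstrate) at 600 cells/well, preincubated 5 h at 37 C/5% CO2, then given 23 nL compound in DMSO. Nonlytic luminescence from viable cells was read at 0, 8, 16, 24, 32 and 40 h.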

Test [13] in a line: A CellTox Green Cytotoxicity Assay to monitor cytotoxicity in HEK293 cells - 24 hour (AID 1224875). Further: nearly all actives have a fitted effect of over 45% in size. Further: potency means the concentration at half of the fitted maximal effect. The method, boiled down: as §3
The nature of test [14]: A CellTox Green Cytotoxicity Assay to monitor cytotoxicity in HepG2 cells - 16 hour (AID 1224876). Further: nearly all actives have a fitted effect of over 45% in size. Further: potency means the concentration at half of the fitted maximal effect. In a few lines:
(§5)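 HepG2 cells were seeded together with the CellTox Green dye at 600 cells/well, left 5 h at 37 C/5% CO2, then given compounds in DMSO. Fluorescence from dye bound to dead-cell DNA was read repeatedly over 40 h of treatment at 37 C.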

The nature of test [15]: qHTS RealTime-Glo MT Cell Viability Assay in HepG2 cells - 32 hour (AID 1224877). Further: nearly all actives have a fitted effect of over 55% in size. In a few lines: as §1
Test [16] can be described thus: A CellTox Green Cytotoxicity Assay to monitor cytotoxicity in HepG2 cells - 24 hour (AID 1224878). Further: nearly all actives have a fitted effect of over 45% in size. Further: potency means the concentration at half of the fitted maximal effect. In a few lines:
as §5

A short description of test [17]: A CellTox Green Cytotoxicity Assay to monitor cytotoxicity in HepG2 cells - 40 hour (AID 1224879). Further: nearly all actives have a fitted effect of over 40% in size. Further: potency means the concentration at half of the fitted maximal effect. In a few lines: as §5
A short description of test [18]: qHTS assay to identify small molecule antagonists of the estrogen related receptor (ERR) signaling pathway from Tox21 library (AID 1224848). Further: nearly all actives have a fitted effect of over 50% in size. The method, boiled down: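 Screening used an ERR reporter line supplied by NTP, exposed for 18 h at 37 C to library compounds delivered in DMSO. Signal was luciferase luminescence developed with ONE-Glo at room temperature for 30 min.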

A short description of test [19]: qHTS assay to identify small molecule agonists of the estrogen related receptor (ERR) signaling pathway from Tox21 library (AID 1224849; calls by dose curve; further: nearly all actives have a fitted effect of over 15% in size). The note with it: ERR reporter cell line, ONE-Glo luciferase, 18 h; at 92.4 µM (top of the series) unless noted. The method, boiled down: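 ERR reporter cell line (NTP) seeded, rested 6 h at 37 C/5% CO2, then pinned with Tox21 compounds in DMSO. After 18 h at 37 C, ONE-Glo luciferase luminescence was read following 30 min at room temperature.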

Data on eight molecules can be found in PubChem BioAssay (Tox21).

Values without a mark were called inactive. Records with an inconclusive call do not appear. Activity calls are given as the source filed them. Unless noted, the call rests on the fitted dose curve; in most records, active means well fitted curve in the direction sought with a large enough effect in the repeat runs; inconclusive means weak or mixed curves; inactive means no such curve, though single readings can be large; an effect the other way counts as inactive or inconclusive.
On the % scale 0 is the no-effect control and ±100 the full control effect.

Take `C=Cc1ccccc1`: the Potency result in test [1], in test [2], in test [4], in test [5], in test [6] and in test [7] was “inactive” in each case. In addition, the Potency entry in [8], in test [9], in test [10], in test [13], in test [14] and in [15] was “inactive” each time. Further, the Potency result in [16] and in test [17] was “inactive” throughout. Moreover, the molecule was classed as inactive in test [3] and in test [11]. The max response in [12] is 10.3%.
With `FC(F)(F)C(Cl)(Cl)Cl`, the Potency result in [1], in [2], in test [4], in test [5], in test [6] and in [7] was “inactive” in each case. For the same molecule, the Potency result in test [8], in test [9], in [10], in [13], in [14] and in test [15] was “inactive” each time. Also, in test [17], the Potency entry was “inactive”. In addition, the molecule was classed as inactive in test [3]. The max response in test [12] is 6.41%.
For the molecule `CCC(=O)c1ccc2c(c1)N(CCCN(C)C)c1ccccc1S2`, the Potency result in test [1], in [2], in [4], in test [5], in test [7] and in [8] was “inactive” each time. The Potency result in test [13] and in [15] was “inactive” each time. For the same molecule, the outcome in test [3] and in [11] was inactive. In addition, the Potency is 16.9 µM (active) in test [6], 10.7 µM (active) in [10] and 19 µM (active) in [12].
On to `Cc1cn([C@@H]2O[C@H](CO)[C@@H](O)[C@@H]2F)c(=O)[nH]c1=O`, for which the Potency result in test [1], in test [2], in [4], in test [5], in test [6] and in [7] was “inactive” each time. Further, the Potency result in test [8], in [9], in test [10], in [13], in test [14] and in test [15] was “inactive” in each case. Moreover, the Potency result in test [16] and in test [17] was “inactive” in each case. Besides, the result in test [3] and in [11] was inactive. For the same molecule, the max response in test [12] is -1.92%.
Regarding `CCCCC(CC)COC(=O)COc1cc(Cl)c(Cl)cc1Cl` (stereo not given), the Potency result in test [1], in test [2], in [4], in test [5], in [6] and in test [7] was “inactive” in each case. The Potency result in test [8], in test [9], in [10], in test [13], in test [14] and in test [15] was “inactive” in each case. Also, the Potency entry in test [16] and in test [17] was “inactive” each time. Moreover, the result in [3] and in test [11] was inactive. The max response in [12] was -3.13%.
Turning to `CCCC1CCC(=O)O1` (stereo not given), the Potency result in test [1], in test [2], in test [4], in test [5], in test [6] and in [7] was “inactive” each time. Further, the Potency entry in [8], in test [9], in test [10], in test [13], in test [14] and in test [15] was “inactive” each time. In addition, the Potency entry in test [16] and in [17] was “inactive” in each case. In addition, the call in test [3] and in test [11] was inactive. Further, the max response in test [12] was 4.54%.
As to `O=C1CCC(C2CCCCC2)CC1`, the Potency result in test [1], in test [2], in test [4], in [18], in test [5] and in test [8] was “inactive” throughout. In addition, the Potency result in [15] is “inactive”. Besides, the molecule was called inactive in test [3] and in test [11]. Further, in [19], the activity change, positive = activation is -9.72%. For the same molecule, the Potency in test [7] is 43.6 µM (active); in [9], 49 µM (active); in test [13], 43.6 µM (active); in [14], 38.9 µM (active); in test [16] it was 38.9 µM (active); in test [17], 38.9 µM (active).
Turning to `Cc1cc2c(s1)Nc1ccccc1N=C2N1CCN(C)CC1`, the Potency result in [1], in [2], in [4], in [18], in test [5] and in test [6] was “inactive” in each case. For the same molecule, the Potency result in [7], in [8], in test [9], in [10], in test [13] and in test [14] was “inactive” in each case. Further, the Potency result in test [15], in [16] and in test [17] was “inactive” each time. The result in test [3] was inactive. For the same molecule, in test [19], the activity change, positive = activation was -1.9% [at 42.5 µM]. Further, the max response in [12] is 3.41%.
